Experimental data: PubChem BioAssay AID720690 (Broad Institute, 2013)
Potency and affinity values are given separately. Values without a mark were called inactive.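 How the source made its calls: active means every repeat run showing a signal drop whose fitted half-maximal concentration is at most twice the top tested concentration; inconclusive means repeat runs disagree, or flat partial drop, or poor fit; inactive means the rest.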

Experiment: general mammalian cell viability loss – activator set, cherry-pick, cytotoxicity control for miR-122 modulator project, dose response (AID 720690);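 further: 0% = neutral control wells and -100% = MG132 cytotoxic control wells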
Conditions: HEK293T viability, CellTiter-Glo luminescence, 48 h; series mostly up to 26 µM; activity change, negative = cytotoxicity: at the top concentration

Compound | activity change, negative = cytotoxicity
C[C@@H]1CN([C@H](C)CO)S(=O)(=O)c2ccc(C#CC3(O)CCCC3)cc2O[C@@H]1CN(C)C(=O)c1cccnc1 | -4.02%
CN1C(=O)c2cc(NC(=O)c3cccc(F)c3)ccc2OC[C@@H]2O[C@H](CC(=O)Nc3ccccc3)CC[C@H]21 | -6%
Cc1cc(C(=O)Nc2ccc3c(c2)C(=O)N(C)[C@@H]2CC[C@@H](CC(=O)N[C@H](C)c4ccccc4)O[C@H]2CO3)no1 | 11.4%
C=CCNC(=S)NNC(=O)Cn1c(-c2ccccc2)cc(=O)n2ncnc12 | 14.3%
COc1ccc(C(=O)C2CCCN(Cc3cccn3-c3ccccn3)C2)c(OC)c1 (centres undefined) | -32.3%
CCC(=O)N1[C@H](CN(CC)C(=O)c2ccccc2)[C@@H](c2ccccc2)[C@@H]1CO | -9.62%
O=C(Cc1cccnc1)N1[C@@H](CO)[C@@H]2c3ccccc3NC[C@@H]21 | -12.6%
C[C@H](CO)N1C[C@H](C)[C@@H](CN(C)Cc2ccc(Oc3ccccc3)cc2)Oc2ncc(-c3cncnc3)cc2C1=O | -8.03%
CC(C)NC(=O)Nc1ccc2c(c1)C(=O)N(C)[C@H]1CC[C@H](CC(=O)NCC(F)(F)F)O[C@H]1CO2 | 12.3%
CCCC#Cc1ccc2c(c1)O[C@H](CN(C)C(=O)c1ccncc1)[C@H](C)CN([C@@H](C)CO)S2(=O)=O | 2.83%
COCC(=O)Nc1ccc2c(c1)C(=O)N(C)[C@@H]1CC[C@H](CC(=O)NCCCN(C)C)O[C@H]1CO2 | -12.7%
CN1C(=O)c2cc(NC(=O)Nc3cccc(Cl)c3)ccc2OC[C@H]2O[C@H](CC(=O)NCCc3ccncc3)CC[C@H]21 | -1.57%
CNC(=O)C[C@H]1CC[C@@H]2[C@H](COc3ccc(NC(=O)c4ccc(OC)cc4)cc3C(=O)N2C)O1 | -9.74%
CCC(=O)N1[C@H](CO)[C@@H](c2ccccc2)[C@@H]1CN(C)C(=O)CN1CCOCC1 | 2.2% [at 23.5 µM]
COCC(=O)N(C)C[C@@H]1[C@@H](c2ccccc2)[C@H](CO)N1C(=O)Cc1ccncc1 | -2.97% [at 23.5 µM]
CN(C[C@H]1N[C@@H](CO)[C@@H]1c1ccc(C2=CCCC2)cc1)C(=O)c1ccccn1 | -20.3%
CN(C[C@@H]1[C@@H](c2ccccc2)[C@H](CO)N1C(=O)C1CCC1)C(=O)c1ccccn1 | -5.49%
CCOC(=O)C1CN(S(=O)(=O)c2ccccc2)CCN1S(=O)(=O)c1ccccc1 (centres undefined) | -5.76%
CCNC(=O)C[C@H]1CC[C@H]2[C@H](COc3ccc(NC(=O)Nc4cccc(OC)c4)cc3C(=O)N2C)O1 | -2.63% [at 23.5 µM]
CCCCN1C=C(C(=O)OC)C(c2ccccc2C(F)(F)F)C(C(=O)OC)=C1 | -3.92%

Compound | activity change, negative = cytotoxicity
CN1C(=O)c2cc(NC(=O)Nc3ccccc3F)ccc2OC[C@@H]2O[C@H](CC(=O)O)CC[C@@H]21 | -1.17% [at 23.5 µM]
CCCC(=O)Nc1ccc2c(c1)C(=O)N(C)[C@@H]1CC[C@@H](CC(=O)NCC(F)(F)F)O[C@H]1CO2 | 1.75%
CCCC(=O)Nc1ccc2c(c1)C(=O)N(C)[C@@H]1CC[C@H](CC(=O)NCCN3CCCCC3)O[C@H]1CO2 | -17.2%
CN1C(=O)c2cc(NC(=O)c3ccc(F)cc3)ccc2OC[C@@H]2O[C@@H](CC(=O)O)CC[C@@H]21 | 11%
CN1C(=O)c2cc(NC(=O)c3cccc(F)c3)ccc2OC[C@H]2O[C@@H](CC(=O)O)CC[C@H]21 | 8.84%
CNC(=O)C[C@@H]1CC[C@@H]2[C@@H](COc3ccc(NC(=O)NC(C)C)cc3C(=O)N2C)O1 | -2.47%
CCCCCn1c(=O)[nH]c2cc(C(=O)NCCN3C(C)CCCC3C)ccc2c1=O (centres undefined) | -0.956%
CCNC(=O)C[C@@H]1CC[C@@H]2[C@@H](COc3ccc(NC(=O)c4ccccc4)cc3C(=O)N2C)O1 | -2.68% [at 23.5 µM]
C[C@@H]1CN([C@@H](C)CO)C(=O)c2cc(NS(=O)(=O)c3ccc(F)cc3)ccc2O[C@@H]1CN(C)Cc1ccc(-c2ccccc2)cc1 | -22.7%
CCOc1ccc(NC(=S)N(CCCN2CCCC2)Cc2cccn2Cc2ccc(Cl)cc2)cc1 | -12.4%
O=C(CNCCC1=CCCCC1)Nc1ccccc1N1CCCCCC1 | -25.6%
CCCNC(=O)N1[C@H](CNC(C)=O)[C@H](c2ccc(C3=CCCC3)cc2)[C@@H]1CO | 0.113%
COC(=O)C[C@@H]1CC[C@H]2[C@@H](COc3ccc(NC(=O)c4ccc(F)c(F)c4)cc3C(=O)N2C)O1 | -15.5%
O=C(Nc1ccccc1)N1C[C@@H]2[C@H](c3ccccc31)[C@H](CO)N2C(=O)c1ccncc1 | -15.6% [at 23.5 µM]
CNC(=O)C[C@@H]1CC[C@@H]2[C@@H](COc3ccc(NC(=O)c4cccc(OC)c4)cc3C(=O)N2C)O1 | 16.2%
CN(C)C(=O)c1ccc(-c2ccc([C@H]3[C@@H](CO)N4CCCCN(C(=O)C5CCCC5)C[C@@H]34)cc2)cc1 | -8.32%
CCC(=O)N1[C@H](CO)[C@@H](c2ccccc2)[C@H]1CN(C(C)C)S(C)(=O)=O | -14.6%
CCCNC(=O)Nc1ccc2c(c1)OC[C@H](C)N(CCC)C[C@H](C)[C@H](OC)CN(C)C2=O | -12.6%
COc1ccc2[nH]c(=O)c(COC(=O)c3ccco3)cc2c1 | -0.84%
